PubChem BioAssay (Tox21)
Inconclusive results are not listed. The source made the active and inactive calls. Unless noted, the call rests on the fitted dose curve; in most records, active means well fitted curve in the direction sought with a large enough effect in the repeat runs; inconclusive means weak or mixed curves; inactive means no such curve, though single readings can be large; an effect the other way counts as inactive or inconclusive.

Key:
[1] = biological target: Progesterone receptor (Homo sapiens) (UniProt P06401); assay: qHTS assay to identify small molecule antagonists of the progesterone receptor (PR) signaling pathway (AID 1346795; active means well fitted inhibition curve with a large enough effect in the signal ratio in the repeat runs, not every such curve was filed as active; the % refers to the signal ratio; further: potency means the concentration at half of the fitted maximal effect)
Sequence of Progesterone receptor (Homo sapiens) (P06401 whole entry, looked up): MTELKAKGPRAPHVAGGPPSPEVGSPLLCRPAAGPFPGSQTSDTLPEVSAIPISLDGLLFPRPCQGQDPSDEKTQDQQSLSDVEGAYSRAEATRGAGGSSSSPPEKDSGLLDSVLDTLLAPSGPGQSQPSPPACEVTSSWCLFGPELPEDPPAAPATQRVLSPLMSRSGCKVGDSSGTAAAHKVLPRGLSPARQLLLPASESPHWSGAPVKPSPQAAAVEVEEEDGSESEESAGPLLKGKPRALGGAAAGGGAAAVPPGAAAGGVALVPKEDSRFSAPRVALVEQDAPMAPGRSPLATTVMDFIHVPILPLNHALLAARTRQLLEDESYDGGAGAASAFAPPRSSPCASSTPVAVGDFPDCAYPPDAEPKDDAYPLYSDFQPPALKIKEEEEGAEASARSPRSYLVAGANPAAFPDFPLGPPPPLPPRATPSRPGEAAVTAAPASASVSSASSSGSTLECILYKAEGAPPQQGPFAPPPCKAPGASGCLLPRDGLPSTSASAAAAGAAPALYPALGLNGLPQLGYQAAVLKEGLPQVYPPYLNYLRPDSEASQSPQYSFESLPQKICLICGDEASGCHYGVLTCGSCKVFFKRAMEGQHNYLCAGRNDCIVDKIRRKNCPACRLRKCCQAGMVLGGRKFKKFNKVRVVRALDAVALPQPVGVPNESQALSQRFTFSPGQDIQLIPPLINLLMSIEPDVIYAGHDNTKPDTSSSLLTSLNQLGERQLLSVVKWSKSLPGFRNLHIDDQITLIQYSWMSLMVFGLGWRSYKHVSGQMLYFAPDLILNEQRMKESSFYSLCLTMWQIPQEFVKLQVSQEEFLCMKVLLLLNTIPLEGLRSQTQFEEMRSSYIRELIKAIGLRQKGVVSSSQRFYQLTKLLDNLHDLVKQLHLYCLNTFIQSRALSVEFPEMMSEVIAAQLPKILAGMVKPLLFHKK
Procedure, shortened: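 After 6 hr plating at 37C in 2% stripped-serum medium, PR-UAS-bla HEK293T cells got compounds, then 1 nM R5020. Sixteen hours later, LiveBLAzer substrate was applied for 2 hr at room temperature and fluorescence was recorded.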

[2] = qHTS assay to identify small molecule antagonists of the TGF-beta/Smad signaling pathway - cell viability counter screen (AID 1346824); further: nearly all actives have a fitted effect of over 50% in size
Procedure, shortened: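 SBE-bla HEK 293T cells, incubated overnight, then compound plus 0.25 ng/mL TGF-beta1 (stock added) for 5 hr at 37 C. Viability was read in the same wells by CellTiter-Glo luminescence after 30 min at room temperature.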

[3] = qHTS assay to identify small molecule agonists of the TGF-beta/Smad signaling pathway - cell viability counter screen (AID 1346829); further: top concentration of the series differs between compounds; nearly all actives have a fitted effect of over 45% in size
Procedure, shortened: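 Luminescence from CellTiter-Glo, read after a 30 min room-temperature incubation, gives cell viability of SBE-bla HEK 293T cells treated 5 hr with compounds at 37 C.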

[4] = qHTS assay to identify small molecule agonists of the TGF-beta/Smad signaling pathway (AID 1346859; active means well fitted activation curve with a large enough effect in the signal ratio in the repeat runs, not every such curve was filed as active; the % refers to the signal ratio; further: series mostly up to about 77 µM)
Procedure, shortened: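 Dual-wavelength fluorescence (460/530 nm emission) quantified beta-lactamase expression under the Smad binding element in HEK 293T cells following 5 hr compound treatment at 37 C.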

[5] = Human pregnane X receptor (PXR) small molecule agonists, qHTS cell viability counter screen (AID 1346977); further: nearly all actives have a fitted effect of over 50% in size
Procedure, shortened: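 HepG2 cells stably carrying the PXR-Luc reporter are cultured with 5% charcoal-stripped FBS and treated with compounds for 24hr. CellTiter-Fluor is added at 23hr and fluorescence is read after 1hr.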

[6] = qHTS assay to identify small molecule agonists of the progesterone receptor (PR) signaling pathway - cell viability counter screen (AID 1346799; calls by dose curve; further: nearly all actives have a fitted effect of over 45% in size; further: potency means the concentration at half of the fitted maximal effect)
Procedure, shortened: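 Viability was scored by ATP luminescence (CellTiter-Glo, 30 min, room temperature) in the same wells used for the reporter readout, after 16 hr compound exposure of PR-UAS-bla HEK293T cells.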

[7] = Caspase-3/7 induction in HepG2 cells by small molecules, qHTS assay (AID 1346978); further: nearly all actives have a fitted effect of over 15% in size
Procedure, shortened: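 Wild-type HepG2 cells, 2,000/well, settled 5 hr at 37 C and 5% CO2, then compound-treated for 17 hr; caspase-3/7 activity read by luminescent Caspase-Glo 3/7 after 30 min at room temperature.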

[8] = biological target: Thyrotropin-releasing hormone receptor (Homo sapiens) (UniProt P34981); assay: qHTS assay to identify small molecule antagonists of the thyrotropin-releasing hormone receptor (TRHR) signaling pathway (AID 1346877; active means well fitted inhibition curve with a large enough effect in the repeat runs, not every such curve was filed as active; further: series mostly up to about 51 µM)
Sequence of Thyrotropin-releasing hormone receptor (Homo sapiens) (P34981 whole entry, looked up): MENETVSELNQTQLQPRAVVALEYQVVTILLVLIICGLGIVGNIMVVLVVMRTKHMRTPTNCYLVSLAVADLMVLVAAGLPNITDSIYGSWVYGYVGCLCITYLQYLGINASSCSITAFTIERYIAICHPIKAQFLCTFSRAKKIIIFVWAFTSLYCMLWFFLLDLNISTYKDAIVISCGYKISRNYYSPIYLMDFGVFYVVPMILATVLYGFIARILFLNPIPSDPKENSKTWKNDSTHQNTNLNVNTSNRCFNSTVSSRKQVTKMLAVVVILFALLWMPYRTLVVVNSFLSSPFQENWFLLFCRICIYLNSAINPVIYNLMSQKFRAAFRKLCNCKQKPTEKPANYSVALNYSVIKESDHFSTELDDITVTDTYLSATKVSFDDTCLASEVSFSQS
Procedure, shortened: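 Calcium signal in dye-loaded TRHR/HEK293 cells; compounds added 5 min before TRH (1 nM final); fluorescence monitored 3 min at 1 s steps.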

[9] = biological target: Thyrotropin-releasing hormone receptor (Homo sapiens) (UniProt P34981); assay: qHTS assay to identify small molecule agonists of the thyrotropin-releasing hormone receptor (TRHR) signaling pathway (AID 1346891; calls by dose curve;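 further: HEK293 cells expressing TRHR with calcium dye readout; series mostly up to about 58 µM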)
Procedure, shortened: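 Kinetic fluorescence (3 min, 1 s intervals) reported intracellular calcium after compound transfer onto TRHR-Hek293 cells pre-loaded with dye for 2 h at 37 °C.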
On the % scale 0 is the no-effect control and ±100 the full control effect.

CCCCCCOc1ccccc1C(N)=O
inactive: outcome [2] | outcome [3] | outcome [4] | Potency [5]
active: Potency [1] 7.5 µM

C[Si](C)(C)C
inactive: Potency [1] | Potency [6] | outcome [2] | outcome [3] | Potency [5] | Potency [7]

O=C(OCC1(COC(=O)c2cccnc2)CCCC(COC(=O)c2cccnc2)(COC(=O)c2cccnc2)C1O)c1cccnc1
inactive: Potency [1] | Potency [6] | outcome [2] | outcome [3] | outcome [4] | Potency [5]

CCCCNC1CC(C)(C)NC(C)(C)C1
inactive: Potency [1] | Potency [6] | outcome [2] | outcome [3] | outcome [4] | outcome [8] | outcome [9] | Potency [5] | Potency [7]

Cc1cccc2nccnc12
inactive: Potency [1] | Potency [6] | outcome [3] | outcome [4] | outcome [8] | outcome [9] | Potency [5] | Potency [7]

CCN(CC)CC(=O)Nc1c(C)cccc1C
inactive: Potency [1] | Potency [6] | outcome [3] | outcome [8] | outcome [9] | Potency [5] | Potency [7]

O=C(OCC(O)CO)c1ccccc1Nc1ccnc2c(C(F)(F)F)cccc12 (stereo not drawn)
active: Potency [1] 29.8 µM
inactive: outcome [2] | outcome [3] | outcome [4] | outcome [8] | outcome [9] | Potency [5] | Potency [7]

CC(=O)c1ccc2c(c1)Cc1ccccc1-2
inactive: Potency [6] | outcome [3] | outcome [8]
active: Potency [1] 12.2 µM

CC(C)CC(C)CC(C)CC(C)COC(=O)c1ccccc1C(=O)OCC(C)CC(C)CC(C)CC(C)C (stereo not drawn)
inactive: Potency [1] | Potency [6] | outcome [2] | outcome [3] | outcome [4] | outcome [8] | outcome [9] | Potency [5]

O=C(O)CCSSCCC(=O)O
inactive: Potency [1] | Potency [6] | outcome [2] | outcome [3] | outcome [4] | outcome [8] | outcome [9] | Potency [5] | Potency [7]

CC(=O)Nc1ccc(S(=O)(=O)Nc2ccc([N+](=O)[O-])cc2)cc1
inactive: Potency [1] | Potency [6] | outcome [3] | outcome [4] | outcome [8] | Potency [7]

CCc1ccc(C=O)cc1
inactive: Potency [1] | Potency [6] | outcome [3] | outcome [8] | Potency [5] | Potency [7]

CCCOC(OCCC)OCCC
inactive: Potency [1] | Potency [6] | outcome [3] | outcome [4] | Potency [5] | Potency [7]

NCCN1CCOCC1
inactive: Potency [1] | Potency [6] | outcome [2] | outcome [3] | outcome [8] | outcome [9] | Potency [5] | Potency [7]

CC(=O)c1sc(C)nc1C
inactive: Potency [1] | Potency [6] | outcome [3] | outcome [8] | Potency [5]

C[Si](C)=O
inactive: activity change, negative = inhibition [1] 12.9% [at 8.39 µM] | activity change, negative = cytotoxicity [6] 7.66% [at 8.39 µM] | viability change, negative = cytotoxic [2] 0.719% [at 6.97 µM] | activity change, negative = cytotoxicity [3] 3.98% [at 6.97 µM] | activity change, negative = cytotoxicity [5] 7.41% [at 8.39 µM] | caspase activation [7] 0.773% [at 8.39 µM]

N#Cc1ccc(C(=O)O)cc1
inactive: Potency [1] | outcome [2] | outcome [3] | outcome [4] | outcome [8] | outcome [9] | Potency [5] | Potency [7]

CCCCCCCCCC(C)=O
inactive: Potency [1] | Potency [6] | outcome [2] | outcome [3] | outcome [4] | outcome [8] | outcome [9] | Potency [5] | Potency [7]

CO[C@@H]1[C@@H](OC(N)=O)[C@@H](O)[C@H](Oc2ccc3c(O)c(NC(=O)c4ccc(O)c(CC=C(C)C)c4)c(=O)oc3c2C)OC1(C)C
inactive: Potency [1] | outcome [3] | outcome [4] | outcome [8] | Potency [5] | Potency [7]

CC(C)(C)OC(=O)c1ccc(O)cc1
inactive: outcome [3] | outcome [4] | outcome [8] | outcome [9] | Potency [5] | Potency [7]
active: Potency [1] 54.5 µM

On1nnc2ccccc21
active: Potency [6] 1.37 µM
inactive: Potency [1] | outcome [2] | outcome [3] | Potency [5] | Potency [7]

C[C@@H](O)[C@H]1C(=O)N2C(C(=O)O)=C(SCCN=CN)C[C@H]12
inactive: Potency [1] | Potency [6] | outcome [2] | outcome [3] | outcome [4] | outcome [8] | outcome [9] | Potency [5] | Potency [7]

CC(N)C(=O)OC(C)(C)Cc1ccc(Cl)cc1 (stereo not drawn)
inactive: Potency [1] | outcome [2] | outcome [3] | outcome [4] | Potency [5] | Potency [7]

CCCC/C=C/C=C\C=O
inactive: Potency [1] | Potency [6] | outcome [3] | Potency [5] | Potency [7]

CC(=O)N[C@@H](CCC(=O)O)C(=O)O
inactive: Potency [1] | Potency [6] | outcome [2] | outcome [3] | outcome [4] | outcome [8] | outcome [9] | Potency [5] | Potency [7]

CN1CCN(CC(=O)N2c3ccccc3C(=O)Nc3cccnc32)CC1
inactive: activity change, negative = inhibition [1] 9.85% [at 8.39 µM] | activity change, negative = cytotoxicity [6] -2.12% [at 8.39 µM] | activity change, negative = cytotoxicity [3] -15% [at 6.97 µM] | activity change, negative = cytotoxicity [5] 5.67% [at 8.39 µM] | caspase activation [7] -1.35% [at 8.39 µM]

O=C(O)c1cc(Br)c(O)c(Br)c1
inactive: Potency [1] | Potency [6] | outcome [2] | outcome [3] | outcome [4] | outcome [8] | outcome [9] | Potency [5] | Potency [7]

Cc1ccc(C=O)cc1C
inactive: Potency [1] | Potency [6] | outcome [2] | outcome [3] | outcome [4] | outcome [8] | outcome [9] | Potency [5] | Potency [7]

O=S(=O)(O)CCN1CCN(CCO)CC1
inactive: Potency [1] | outcome [2] | outcome [3] | outcome [4] | outcome [8] | outcome [9] | Potency [5] | Potency [7]
